PfHsp40 rescue – rescue of PfHsp40-mediated yeast toxicity. S. cerevisiae expressing PfHsp40, growth rescue, ATP luminescence. growth rescue, % at 12.5 µM. 340,000 tested, 0.68% active; in the data active means growth rescue above about 28%, passing the limit was not always enough; inconclusive means no clear call, values can overlap the other calls;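 further: yeast W303a lacking pdr1 and pdr3 grown in galactose medium; growth measured after three days at 30 °C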
PrP 5UTR inh – inhibition of PrP 5' UTR reporter expression; cell-based PrP 5' UTR mRNA reporter, plate reader; inhibition, % (concentration not given with the values); 340,000 tested, 0.35% active; in the data active means inhibition above about 52%
MazEF act – activators of E. coli MazEF toxin-antitoxin RNase; P0AE70; FAM/BHQ RNA-DNA oligo cleavage fluorescence, 5 h; activation, % at 20 µM; 350,000 tested, 0.32% active; in the data active means activation above about 50%
Target sequence (P0AE70 whole entry, looked up): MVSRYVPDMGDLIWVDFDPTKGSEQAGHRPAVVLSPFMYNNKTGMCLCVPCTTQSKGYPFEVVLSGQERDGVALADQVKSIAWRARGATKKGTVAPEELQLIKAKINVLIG
PriA SSB inh – K. pneumoniae PriA-SSBct interaction inhibition; AlphaScreen SSBct-PriA binding, biotinylated peptide; inhibition, % at 33 µM; 430,000 tested, 0.6% active; in the data active means inhibition mostly above about 37%, no sharp cut-off; inactive means mostly below about 20%
PrPC surface inh – reduces human prion protein on the cell surface. P04156. cell surface PrPC, TR-FRET read-out. inhibition, % at 13.8 µM. 370,000 tested, 0.43% active. AID 720596; in the data active means inhibition above about 24%
PrP UTR cherry – prion 5' UTR mRNA inhibition, cherry-pick retest | cell-based prion protein 5' UTR reporter, plate reader | shares compounds with PrP 5UTR inh | AID 504592 | inhibition, % at 2.5 µM | 1,100 tested, 48% active; in the data active means inhibition above about 54%; inconclusive means no clear call, values can overlap the other calls
Large screens that a line does not name were inactive (follow-up assays come after a bar, where shown). A selection: hits, their analogues and other compounds. The true share with any hit is near 1.8%.

COC(=O)c1cc(NC(=O)c2nccnc2C(=O)O)cc(C(=O)OC)c1	PrP 5UTR inh 60 | PrP UTR cherry inactive
CC(C)C[C@H]1CNC(=S)N1CC1CCCN1C[C@H](Cc1ccc(O)cc1)N1C[C@H](Cc2ccccc2)N(CC2CCCCC2)C1=S (some centres undefined)	PrP 5UTR inh 67 | PrP UTR cherry inactive
CN(C)c1ccc(/C=N/N=C2/NC(=O)/C(=C/c3ccc([N+](=O)[O-])cc3)S2)cc1	PrP 5UTR inh 63 (no result: PriA SSB inh) | PrP UTR cherry inactive
CC(C)(C)OC(=O)C[C@@H]1C/C=C\C[C@@H](CC(=O)N[C@H](CO)Cc2ccccc2)C(=O)NC[C@H](c2ccccc2)OC1=O	none
Cc1ccccc1NC(=S)N/N=C/C(C)c1ccccc1 (centres undefined)	none (no result: PriA SSB inh)
CCOc1ccc(OCCNS(=O)(=O)c2cc(C)ccc2OC)cc1	none (no result: PfHsp40 rescue, PrP 5UTR inh, MazEF act, PrPC surface inh)
COc1ccc(-[n+]2c(C)cc(/C=C3\Sc4ccccc4N3C)cc2C)cc1	PfHsp40 rescue inconclusive, PrP 5UTR inh 66 (no result: MazEF act, PriA SSB inh) | PrP UTR cherry inconclusive
Cc1cc(C)nc(SCc2ccc(C(=O)NN=C3CCCC3)cc2)n1	none
CCc1ccc(NC(=O)c2cnn3ccccc23)cc1	PrP 5UTR inh 51 | PrP UTR cherry inconclusive
COc1ccc(OC)c(-c2nnc3n2N=C(c2ccc(OC)c(OC4CCCC4)c2)CS3)c1	PrP 5UTR inh 65 | PrP UTR cherry 86
CC(C)C(=O)N1CCCc2ccc(NC(=O)C(=O)NC3CCCC3)cc21	none (no result: PfHsp40 rescue, PrP 5UTR inh, MazEF act, PrPC surface inh)
CC[C@@]1(C(=O)OC)N[C@H](CN(C)C(=O)Nc2ccc(F)cc2)[C@@H]2C(=O)N(Cc3ccccc3)C(=O)[C@@H]21	PrP 5UTR inh 70 | PrP UTR cherry inactive
Cc1cc(C)c(S(=O)(=O)Nc2ccc3c4c(cccc24)CC3)c(C)c1	PrP 5UTR inh 76 | PrP UTR cherry 89
COC(=O)c1ccc(Cn2cc(/C=C\[N+](=O)[O-])c3ccccc32)o1	PrP 5UTR inh 52 | PrP UTR cherry inactive
COCCN1CCC(CNC(=O)c2ccc(Cl)cc2)CC1	none (no result: PfHsp40 rescue, PrP 5UTR inh, MazEF act, PrPC surface inh)
COc1ccc(/C=N/NC(=O)c2[nH]c3ccc(Br)cc3c2-c2ccccc2)cc1	PrP 5UTR inh 68 | PrP UTR cherry 81
COC(=O)Cc1[nH]n(-c2nc3ccccc3s2)c(=O)c1C(C)=Nc1ccc(Cl)cc1	PrP 5UTR inh 91 | PrP UTR cherry 87
Cn1c(SCC#N)nc2ccccc2c1=O	none
Cc1ccsc1/C=N/Nc1cccc(C(=O)O)c1	PrP 5UTR inh 72 (no result: PriA SSB inh) | PrP UTR cherry 68
Cc1ccc(C(=O)Sc2cccccc2=O)cc1	PfHsp40 rescue 698, PrP 5UTR inh 57 | PrP UTR cherry inconclusive
CC(=O)c1ccc(OCc2cccc(C(F)(F)F)c2)cc1O	none
CCOC(=O)NC(=O)/C(C#N)=N/Nc1c(F)cccc1F	PrP 5UTR inh 61 (no result: PriA SSB inh) | PrP UTR cherry inactive
NC1=NC(=O)C(CC(=O)NCC(=O)O)S1 (centres undefined)	none (no result: PfHsp40 rescue, PrP 5UTR inh, MazEF act, PrPC surface inh)
COc1ccc(NC(=O)OCCn2c([N+](=O)[O-])cnc2C)cc1	none
C[C@]12CC[C@H](O)C[C@H]1CC[C@@H]1[C@@H]2CC[C@]2(C)[C@@H](C3=CC(=O)OC3)CC[C@]12O	PrP 5UTR inh 77 | PrP UTR cherry 84
CCN(CC1CCCN(CCc2cccc(F)c2)C1)C(=O)c1ccc(CSC)o1 (centres undefined)	none
CN(C(=O)OC(C)(C)C)c1ccc(-c2nc3ccccc3s2)cc1	PrP 5UTR inh 90 | PrP UTR cherry 88
CCOC(=O)c1ccc(NC(=S)N(CCCN2CCCCC2)Cc2ccco2)cc1	none
COc1ccc(C2=Nn3c(nnc3-c3ccccc3)SC2)cc1OC	none
COc1cccc2cc(-c3ccccc3)c(=O)oc12	none
COc1ccc(OC)c(N/C=C/C(=O)c2ccccc2)c1	PrP 5UTR inh 81 | PrP UTR cherry 61
COC1C(O)C(C)OC(OC2CCC3(C)C(CCC4C3C(O)CC3(C)C(C5=CC(=O)OC5)CCC43O)C2)C1O (centres undefined)	PrP 5UTR inh 87 | PrP UTR cherry 82
O=C(NCc1ccccn1)c1ccc(Cl)c(S(=O)(=O)Nc2ccccc2C(=O)NCc2ccccn2)c1	none
O=C(COC(=O)c1cc(S(=O)(=O)N2CCOCC2)ccc1Cl)NC1CC1	none
Cc1nn(-c2ccccc2)c2c1CC(=O)Nc1ccccc1-2	PrP 5UTR inh 64 | PrP UTR cherry 80
Cc1c(C(=O)NC2CCOC2)oc2c(F)cccc12 (centres undefined)	none
CC(C)c1ccc(-c2nc3ccccc3s2)cc1	PrP 5UTR inh 85 | PrP UTR cherry 85
COc1ccc2cc(C(N)=O)/c(=N\NC(=O)c3ccccc3)oc2c1	PrP 5UTR inh 53 (no result: PriA SSB inh) | PrP UTR cherry inactive
COc1c(Br)cc([N+](=O)[O-])c(OC)c1C(=O)NC(=O)Nc1cc(Cl)cc(Cl)c1	none
CC(=O)O[C@H]1[C@H]2O[C@]23[C@@H]2CC[C@]4(O)C[C@@H](O)CC[C@]4(C)C2CC[C@]3(C)[C@H]1c1ccc(=O)oc1 (some centres undefined)	PrP 5UTR inh 94 (no result: PrPC surface inh) | PrP UTR cherry 91
Cn1cccc1/C=C(/C#N)c1ccc(F)cc1	PrP 5UTR inh 80 | PrP UTR cherry inactive
CC(=O)OC1CC(OC2C(O)CC(OC3C(O)CC(OC4CCC5(C)C(CCC6C5CC(O)C5(C)C(C7=CC(=O)OC7)CCC65O)C4)OC3C)OC2C)OC(C)C1OC1OC(CO)C(O)C(O)C1O (centres undefined)	PrP 5UTR inh 90 | PrP UTR cherry 90
COc1ccccc1C(=O)Nc1nc2ccc(S(C)(=O)=O)cc2s1	none
Cc1c(N)cc[n+](CC(=O)c2ccccc2)c1C	none
c1ccc(-n2c(SCc3ccncc3)nnc2-c2ccco2)cc1	none
O=C(c1ccccc1Cl)N1CCN(c2ccc(-n3cccn3)nn2)CC1	none (no result: PfHsp40 rescue, PrP 5UTR inh, MazEF act, PrPC surface inh)
COc1ccc(NC(=O)C2CCCN(S(=O)(=O)c3ccc4[nH]c(=O)ccc4c3)C2)cc1 (centres undefined)	none
O=C1CCC(=O)N1CC(O)Cn1c2ccc(Cl)cc2c2cc(Cl)ccc21 (centres undefined)	none (no result: PfHsp40 rescue, PrP 5UTR inh, MazEF act, PrPC surface inh)
COc1cc(OC)cc(-c2cc3nc(C)c(CCC(=O)O)c(=O)n3[nH]2)c1	none
O=C(Nc1c(-c2ccccc2)[nH][nH]c1=O)c1ccco1	none (no result: PfHsp40 rescue, PrP 5UTR inh, MazEF act, PriA SSB inh)
COc1ccc(OC)c(-c2nnc3n2N=C(c2ccc(OC)c(OC)c2)CS3)c1	PrP 5UTR inh 56 | PrP UTR cherry 83
Cc1ccc(CN2C(=O)S/C(=C\c3ccccc3OCC(=O)O)C2=O)cc1	PrP 5UTR inh 81 | PrP UTR cherry inactive

Bioassay records deposited in PubChem BioAssay by several laboratories.
